# Experimental data from PubChem BioAssay (NCI).
# Several values for one entry are separate records, joined by “and”; a condition that tells them apart may be missing. Identical values can stand only once. This is part of a sample that, as a whole, favours compounds with a hit. Of some 83,000 tested, about 20% had one in any assay.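 Treatment: one concentration, 48 hours, 96-well format. Scoring: percent growth, with anything below 10 considered active.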 Activity calls are given as the source filed them.
# Experiments:
# Experiment in all cases: NCI-60 one-dose screen, 48 h (100 = growth as untreated, 0 = no growth, -100 = all killed)
# HCT-15 colon = system: HCT-15 colon
# HT29 colon = system: HT29 colon
# SNB-75 CNS = system: SNB-75 CNS
# SNB-19 CNS = system: SNB-19 CNS
# PC-3 prostate = system: PC-3 prostate
# SK-MEL-5 melanoma = conditions: 10 µM unless noted
# UACC-62 melanoma = system: UACC-62 melanoma
# LOX IMVI melanoma = conditions: 10 µM unless noted
# SK-MEL-28 melanoma = system: SK-MEL-28 melanoma
# SK-MEL-2 melanoma = system: SK-MEL-2 melanoma
# EKVX NSCLC = system: EKVX NSCLC
# UO-31 renal = system: UO-31 renal
# TK-10 renal = system: TK-10 renal
# ACHN renal = system: ACHN renal
# CAKI-1 renal = system: CAKI-1 renal
# A498 renal = system: A498 renal
# CCRF-CEM leukemia = system: CCRF-CEM leukemia
# MOLT-4 leukemia = system: MOLT-4 leukemia
# SN12C renal = system: SN12C renal
# U251 CNS = conditions: 10 µM unless noted
compound,measurement,setting,value
Nc1c2ccccc2nc2ccccc12,growth,HCT-15 colon; 10 µM,5.79% (active) and 15.8% (inactive) and 26.5% (inactive)
same,growth,HT29 colon; 10 µM,-21.6% (active) and 20.8% (inactive) and 19.9% (inactive)
same,growth,SNB-75 CNS; 10 µM,33.1% (inactive) and 51.8% (inactive) and 89.3% (inactive)
same,growth,SNB-19 CNS; 10 µM,22.5% (inactive) and 39.8% (inactive)
same,growth,PC-3 prostate; 10 µM,23.7% (inactive) and 9.05% (active) and 41.1% (inactive)
same,growth,SK-MEL-5 melanoma,5.28% (active) and 19.7% (inactive) and 39.5% (inactive)
same,growth,UACC-62 melanoma; 10 µM,13.9% (inactive) and 36.3% (inactive) and 27.3% (inactive)
same,growth,LOX IMVI melanoma,-53.7% (active) and 14.9% (inactive) and 12.4% (inactive)
same,growth,SK-MEL-28 melanoma; 10 µM,18% (inactive) and 28.2% (inactive) and 82.1% (inactive)
same,growth,SK-MEL-2 melanoma; 10 µM,-33.8% (active) and 33.6% (inactive) and 51.8% (inactive)
same,growth,EKVX NSCLC; 10 µM,-24.1% (active) and 43.9% (inactive) and 57.3% (inactive)
same,growth,UO-31 renal; 10 µM,12.8% (inactive) and 11.1% (inactive) and 14.2% (inactive)
same,growth,TK-10 renal; 10 µM,-13.4% (active) and 48.2% (inactive)
same,growth,ACHN renal; 10 µM,16.9% (inactive) and 25.5% (inactive)
same,growth,CAKI-1 renal; 10 µM,-37.7% (active) and 19.8% (inactive) and 21.5% (inactive)
same,growth,A498 renal; 10 µM,-0.261% (active) and 37.5% (inactive) and 18.3% (inactive)
same,growth,CCRF-CEM leukemia; 10 µM,35.3% (inactive) and 20.5% (inactive) and 50.7% (inactive)
same,growth,MOLT-4 leukemia; 10 µM,8.47% (active) and 10.2% (inactive) and 12.6% (inactive)
CC(=O)Nc1cc(C)ccc1C,growth,HCT-15 colon; 10 µM,101% (inactive)
same,growth,HT29 colon; 10 µM,95.3% (inactive)
same,growth,SNB-75 CNS; 10 µM,96.2% (inactive)
same,growth,SNB-19 CNS; 10 µM,101% (inactive)
same,growth,PC-3 prostate; 10 µM,106% (inactive)
same,growth,SK-MEL-5 melanoma,93.3% (inactive)
same,growth,UACC-62 melanoma; 10 µM,98.3% (inactive)
same,growth,LOX IMVI melanoma,101% (inactive)
same,growth,SK-MEL-28 melanoma; 10 µM,105% (inactive)
same,growth,SK-MEL-2 melanoma; 10 µM,101% (inactive)
same,growth,EKVX NSCLC; 10 µM,99.9% (inactive)
same,growth,SN12C renal; 10 µM,101% (inactive)
same,growth,UO-31 renal; 10 µM,88.1% (inactive)
same,growth,TK-10 renal; 10 µM,96.2% (inactive)
same,growth,ACHN renal; 10 µM,106% (inactive)
same,growth,CAKI-1 renal; 10 µM,98.6% (inactive)
same,growth,A498 renal; 10 µM,83.8% (inactive)
same,growth,CCRF-CEM leukemia; 10 µM,128% (inactive)
same,growth,MOLT-4 leukemia; 10 µM,110% (inactive)
CCCCCCCCCCCCSC(=NC)NC,growth,HCT-15 colon; 10 µM,-25.5% (active) and -28.8% (active)
same,growth,HT29 colon; 10 µM,0.0905% (active) and 2.56% (active)
same,growth,SNB-75 CNS; 10 µM,74.8% (inactive) and 82.3% (inactive)
same,growth,SNB-19 CNS; 10 µM,42.6% (inactive) and 91.6% (inactive)
same,growth,PC-3 prostate; 10 µM,42% (inactive) and 67.3% (inactive)
same,growth,SK-MEL-5 melanoma,-5.79% (active) and 69.5% (inactive)
same,growth,UACC-62 melanoma; 10 µM,-58.4% (active) and 61.4% (inactive)
same,growth,LOX IMVI melanoma,-39.5% (active) and 26.8% (inactive)
same,growth,SK-MEL-28 melanoma; 10 µM,26.8% (inactive) and 68.5% (inactive)
same,growth,SK-MEL-2 melanoma; 10 µM,79.2% (inactive) and 95.8% (inactive)
same,growth,SN12C renal; 10 µM,39.4% (inactive) and 60.4% (inactive)
same,growth,UO-31 renal; 10 µM,35.2% (inactive) and 49.6% (inactive)
same,growth,TK-10 renal; 10 µM,62.1% (inactive) and 71.2% (inactive)
same,growth,ACHN renal; 10 µM,43% (inactive) and 86.4% (inactive)
same,growth,CAKI-1 renal; 10 µM,45.8% (inactive) and 73.6% (inactive)
same,growth,A498 renal; 10 µM,72.3% (inactive)
same,growth,CCRF-CEM leukemia; 10 µM,23.7% (inactive)
same,growth,MOLT-4 leukemia; 10 µM,1.27% (active) and 19.1% (inactive)
OC(CN1CCCC2CCCCC21)c1cc2ccccc2c2ccccc12 (centres undefined),growth,HCT-15 colon; 10 µM,22.5% (inactive)
same,growth,HT29 colon; 10 µM,1.91% (active)
same,growth,SNB-75 CNS; 10 µM,12.5% (inactive)
same,growth,SNB-19 CNS; 10 µM,43.6% (inactive)
same,growth,PC-3 prostate; 10 µM,38.5% (inactive)
same,growth,SK-MEL-5 melanoma,-84.6% (active)
same,growth,LOX IMVI melanoma,-19.9% (active)
same,growth,SK-MEL-28 melanoma; 10 µM,49.4% (inactive)
same,growth,SK-MEL-2 melanoma; 10 µM,42.8% (inactive)
same,growth,UO-31 renal; 10 µM,35.6% (inactive)
same,growth,TK-10 renal; 10 µM,52.6% (inactive)
same,growth,ACHN renal; 10 µM,29.1% (inactive)
same,growth,CAKI-1 renal; 10 µM,41.2% (inactive)
same,growth,A498 renal; 10 µM,58.8% (inactive)
same,growth,CCRF-CEM leukemia; 10 µM,68.2% (inactive)
same,growth,MOLT-4 leukemia; 10 µM,-1.89% (active)
O=c1ccn(C2CC(O)C(COC(c3ccccc3)(c3ccccc3)c3ccccc3)O2)c(=O)[nH]1 (centres undefined),growth,HCT-15 colon; 10 µM,88.9% (inactive)
same,growth,HCT-15 colon; 100 µM,33.4% (inactive)
same,growth,HT29 colon; 10 µM,86% (inactive)
same,growth,HT29 colon; 100 µM,33.1% (inactive)
same,growth,SNB-75 CNS; 10 µM,83.2% (inactive)
same,growth,SNB-75 CNS; 100 µM,57.8% (inactive)
same,growth,SNB-19 CNS; 10 µM,98.2% (inactive)
same,growth,SNB-19 CNS; 100 µM,69.8% (inactive)
same,growth,U251 CNS,55.5% [100 µM] (inactive)
same,growth,PC-3 prostate; 10 µM,59.5% (inactive)
same,growth,PC-3 prostate; 100 µM,15% (inactive)
same,growth,UACC-62 melanoma; 10 µM,82.6% (inactive)
same,growth,UACC-62 melanoma; 100 µM,29.8% (inactive)
same,growth,LOX IMVI melanoma,79.2% (inactive)
same,growth,SK-MEL-28 melanoma; 10 µM,118% (inactive)
same,growth,SK-MEL-28 melanoma; 100 µM,45.6% (inactive)
same,growth,SK-MEL-2 melanoma; 100 µM,26% (inactive)
same,growth,EKVX NSCLC; 100 µM,52.8% (inactive)
same,growth,SN12C renal; 10 µM,95.9% (inactive)
same,growth,SN12C renal; 100 µM,38.8% (inactive)
same,growth,UO-31 renal; 10 µM,54.6% (inactive)
same,growth,UO-31 renal; 100 µM,37.1% (inactive)
same,growth,TK-10 renal; 10 µM,95.4% (inactive)
same,growth,TK-10 renal; 100 µM,87.8% (inactive)
same,growth,ACHN renal; 10 µM,86.4% (inactive)
same,growth,ACHN renal; 100 µM,56.9% (inactive)
same,growth,CAKI-1 renal; 10 µM,127% (inactive)
same,growth,CAKI-1 renal; 100 µM,30.3% (inactive)
same,growth,A498 renal; 10 µM,98.6% (inactive)
same,growth,A498 renal; 100 µM,102% (inactive)
same,growth,CCRF-CEM leukemia; 100 µM,45.5% (inactive)
same,growth,MOLT-4 leukemia; 10 µM,67.1% (inactive)
same,growth,MOLT-4 leukemia; 100 µM,9.6% (active)
